Data as given in the supplement of paper PMC9694430.

Legend:
Experiment in all cases: thermal shift delta Tm vs DMSO control; higher = stronger stabilization (binding)
Conditions in all cases: 12.5 µM; protein concentration 2 µM
LOC_OS01G57100-cb003 = test system: LOC_OS01G57100-cb003
How it was run: (§1)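 Compounds dissolved in DMSO were added to purified rice kinase domain constructs, which had been expressed in E. coli, for differential scanning fluorimetry. Each well held 19.5 μl of 2 μM kinase in 100 mM potassium phosphate pH 7.5, 150 mM NaCl, 10% glycerol and 5 × SYPRO Orange. Fluorescence was followed from 25°C to 95°C at a rate of 0.05°C/s. Shifts in Boltzmann-fitted melting temperature are triplicate means relative to DMSO-only protein.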

LOC_OS01G60330-cb001 = test system: LOC_OS01G60330-cb001
How it was run: as §1

LOC_OS01G60700-cb002 = test system: LOC_OS01G60700-cb002
How it was run: as §1

LOC_OS01G63280-cb003 = test system: LOC_OS01G63280-cb003
How it was run: as §1

LOC_OS01G67340-cb003 = test system: LOC_OS01G67340-cb003
How it was run: as §1

LOC_OS01G70970-cb002 = test system: LOC_OS01G70970-cb002
How it was run: as §1

LOC_OS02G07810-cb001 = test system: LOC_OS02G07810-cb001
How it was run: as §1

LOC_OS02G08530-cb003 = test system: LOC_OS02G08530-cb003
How it was run: as §1

LOC_OS02G14120-cb001 = test system: LOC_OS02G14120-cb001
How it was run: as §1

LOC_OS02G17970-cb001 = test system: LOC_OS02G17970-cb001
How it was run: as §1

LOC_OS02G45750-cb003 = test system: LOC_OS02G45750-cb003
How it was run: as §1

LOC_OS02G54510-cb004 = test system: LOC_OS02G54510-cb004
How it was run: as §1

LOC_OS03G04050-cb001 = test system: LOC_OS03G04050-cb001
How it was run: as §1

LOC_OS03G12390-cb001 = test system: LOC_OS03G12390-cb001
How it was run: as §1

LOC_OS03G27990-cb004 = test system: LOC_OS03G27990-cb004
How it was run: as §1

LOC_OS03G50450-cb001 = test system: LOC_OS03G50450-cb001
How it was run: as §1

LOC_OS03G50810-cb003 = test system: LOC_OS03G50810-cb003
How it was run: as §1

LOC_OS04G35114-cb001 = test system: LOC_OS04G35114-cb001
How it was run: as §1

LOC_OS04G38480-cb003 = test system: T1, LOC_OS04G38480-cb003
T1 sequence (whole entry): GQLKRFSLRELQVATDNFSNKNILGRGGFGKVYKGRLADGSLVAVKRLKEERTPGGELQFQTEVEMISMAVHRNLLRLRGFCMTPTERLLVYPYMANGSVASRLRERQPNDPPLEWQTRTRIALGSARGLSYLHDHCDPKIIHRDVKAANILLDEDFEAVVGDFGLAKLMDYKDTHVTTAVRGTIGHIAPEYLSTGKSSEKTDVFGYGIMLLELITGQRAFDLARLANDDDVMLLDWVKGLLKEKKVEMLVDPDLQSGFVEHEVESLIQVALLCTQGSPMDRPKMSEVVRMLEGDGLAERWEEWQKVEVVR
How it was run: as §1

LOC_OS04G41100-cb001 = test system: T2, LOC_OS04G41100-cb001
T2 sequence (whole entry): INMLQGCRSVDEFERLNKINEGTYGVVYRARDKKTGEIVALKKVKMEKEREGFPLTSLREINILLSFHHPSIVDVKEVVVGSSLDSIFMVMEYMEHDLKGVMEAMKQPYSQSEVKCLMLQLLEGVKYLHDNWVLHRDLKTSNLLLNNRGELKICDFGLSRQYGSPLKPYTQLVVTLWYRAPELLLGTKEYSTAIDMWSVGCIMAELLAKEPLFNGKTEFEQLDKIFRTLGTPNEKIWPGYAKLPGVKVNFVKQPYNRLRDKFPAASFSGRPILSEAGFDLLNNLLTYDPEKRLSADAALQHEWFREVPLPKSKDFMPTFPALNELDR
How it was run: as §1

| Structure (SMILES) | thermal shift delta Tm (LOC_OS01G57100-cb003) | thermal shift delta Tm (LOC_OS01G60330-cb001) | thermal shift delta Tm (LOC_OS01G60700-cb002) | thermal shift delta Tm (LOC_OS01G63280-cb003) | thermal shift delta Tm (LOC_OS01G67340-cb003) | thermal shift delta Tm (LOC_OS01G70970-cb002) | thermal shift delta Tm (LOC_OS02G07810-cb001) | thermal shift delta Tm (LOC_OS02G08530-cb003) | thermal shift delta Tm (LOC_OS02G14120-cb001) | thermal shift delta Tm (LOC_OS02G17970-cb001) | thermal shift delta Tm (LOC_OS02G45750-cb003) | thermal shift delta Tm (LOC_OS02G54510-cb004) | thermal shift delta Tm (LOC_OS03G04050-cb001) | thermal shift delta Tm (LOC_OS03G12390-cb001) | thermal shift delta Tm (LOC_OS03G27990-cb004) | thermal shift delta Tm (LOC_OS03G50450-cb001) | thermal shift delta Tm (LOC_OS03G50810-cb003) | thermal shift delta Tm (LOC_OS04G35114-cb001) | thermal shift delta Tm (LOC_OS04G38480-cb003) | thermal shift delta Tm (LOC_OS04G41100-cb001) |
| --- | --- | --- | --- | --- | --- | --- | --- | --- | --- | --- | --- | --- | --- | --- | --- | --- | --- | --- | --- | --- |
| CCCCCCCCCC(=O)CC(O)S(=O)(=O)O (stereo not given) [Sodium Houttuyfonate] | 1.15 °C | 0.04 °C | 0.03 °C | 0.07 °C | 0.28 °C | 0.09 °C | 0.29 °C | 0.25 °C | -0.08 °C | 1.73 °C | 0.77 °C | 0.52 °C | 0.5 °C | 0.34 °C | 0.41 °C | 0.36 °C | 0.37 °C | 0.65 °C | 1.54 °C | 0.45 °C |
| CCOc1cc(C(=O)N2CCC(N3CCN(C)CC3)CC2)ccc1Nc1ncc2c(n1)N(C1CCCC1)c1ccccc1C(=O)N2C | 1.18 °C | 1.19 °C | 0.58 °C | -0.25 °C | 0.42 °C | 0.05 °C | 0.06 °C | 0.54 °C | -0.51 °C | -0.43 °C | 0.51 °C | -0.24 °C | 0 °C | -0.16 °C | 0.03 °C | 0.49 °C | 0.18 °C | 0.47 °C | 1.8 °C | 0.13 °C |
| CN(C)S(=O)(=O)c1ccc2c(c1)/C(=C/c1cc3c([nH]1)CCCC3)C(=O)N2 | 6.51 °C | 10.9 °C | 1.5 °C | 7.86 °C | 11.3 °C | 5.65 °C | 1.5 °C | 5.64 °C | 13 °C | 1.69 °C | 0 °C | 1.15 °C | 0.65 °C | 0.26 °C | 0.61 °C | 0.97 °C | 0 °C | 0 °C | 6.35 °C | 0.43 °C |
| CNS(=O)(=O)Nc1nccc(Cc2c(C)c3ccc(Oc4ncccn4)cc3oc2=O)c1F | 1.4 °C | 0.33 °C | 1.34 °C | 0.93 °C | 0.24 °C | 0.04 °C | 1.08 °C | 0.58 °C | 0.9 °C | 1.23 °C | 0.52 °C | -0.03 °C | 0.37 °C | 0.7 °C | 0.15 °C | 0.4 °C | 0.57 °C | -0.07 °C | 0.35 °C | 0.2 °C |
| O=c1nc(N2CCOCC2)oc2c(-c3cccc4c3sc3ccccc34)cccc12 | 1.63 °C | -0.13 °C | -0.9 °C | -1.32 °C | -1.09 °C | -0.38 °C | -1.31 °C | 0.23 °C | 0.11 °C | -0.76 °C | 0.04 °C | -0.35 °C | -0.14 °C | -0.44 °C | -0.35 °C | 0.04 °C | -0.24 °C | -0.68 °C | 0.64 °C | 0.24 °C |
| CO[C@@H](C)Cn1c(=O)n(C)c2cnc3ccc(-c4cncc(C(C)(C)O)c4)cc3c21 | 1.94 °C | 0.57 °C | 1.37 °C | 0.84 °C | 0.62 °C | 0.44 °C | 0.65 °C | 1.76 °C | 2.83 °C | 0.61 °C | 1.57 °C | 0.18 °C | 0.72 °C | 0.09 °C | 0.68 °C | 0.89 °C | 0.67 °C | 3.42 °C | 1.29 °C | 0.38 °C |
| CN1CCN(C2CCN(C(=O)Nc3cc(Oc4ccc(NC(=O)C5(C(=O)Nc6ccc(F)cc6)CC5)c(F)c4)ccn3)CC2)CC1 [Golvatinib (E7050)] | 0.49 °C | 0.6 °C | 1.6 °C | 0.78 °C | 0.24 °C | 0.6 °C | 0.4 °C | 0.79 °C | 0.6 °C | 2.14 °C | 0.4 °C | -0.38 °C | 0.26 °C | 0.04 °C | 0.36 °C | 0.52 °C | 0.33 °C | 0.27 °C | 1.71 °C | 1.78 °C |
| CC(C)(C#N)c1ccc(N2C(=O)OCc3cnc4ccc(-c5cnc6ccccc6c5)cc4c32)cc1 | 1.9 °C | 0.57 °C | 1.49 °C | 0.63 °C | 0.63 °C | 0.56 °C | 0.18 °C | 0.94 °C | 1.27 °C | 0.63 °C | 0.62 °C | 0.01 °C | 0.55 °C | 0.2 °C | 0.32 °C | 0.21 °C | 0.32 °C | 1.01 °C | 0.8 °C | 0.2 °C |
| C=CC(=O)Nc1cc(Nc2nccc(-c3cn(C)c4ccccc34)n2)c(OC)cc1N(C)CCN(C)C [Osimertinib (AZD9291)] | -0.15 °C | 1.07 °C | 1.16 °C | 0.43 °C | 0.42 °C | 0.32 °C | 0.03 °C | 3.79 °C | 3.74 °C | -0.32 °C | 1.63 °C | 0.52 °C | 0.78 °C | 4.71 °C | 0.93 °C | 0.74 °C | 2.65 °C | 6.25 °C | 2.86 °C | 0.51 °C |
| COc1ncc(-c2cc(-c3ncc(CN4C[C@@H](C)O[C@@H](C)C4)o3)c3cn[nH]c3c2)cc1NS(C)(=O)=O | 1.25 °C | 1.42 °C | 1.12 °C | 0.17 °C | 1.4 °C | 0.12 °C | 0.69 °C | 0.78 °C | -0.2 °C | 0.21 °C | 0.86 °C | 0.25 °C | 0.39 °C | -0.09 °C | 0.23 °C | 0.64 °C | 0.71 °C | 1.06 °C | 0.79 °C | 0.49 °C |
| Nc1nc(Nc2ccc(S(N)(=O)=O)cc2)nn1C(=O)c1c(F)cccc1F | 1.36 °C | 7.23 °C | 0.65 °C | 3.58 °C | 3.74 °C | 3.11 °C | 1.06 °C | 1.98 °C | 8.28 °C | 0.44 °C | 9.34 °C | 2.82 °C | -0.19 °C | 9.07 °C | 3.59 °C | 0.97 °C | 3.42 °C | 4.58 °C | 2.97 °C | 2.3 °C |
| N#CC[C@H](C1CCCC1)n1cc(-c2ncnc3[nH]ccc23)cn1 | 0.48 °C | 1.16 °C | 0.62 °C | 0.56 °C | 0.07 °C | 0.28 °C | 1.11 °C | 1.14 °C | 3.58 °C | 0.47 °C | 0.42 °C | 1.39 °C | 0.15 °C | 2.16 °C | 0.41 °C | 0.17 °C | 0.46 °C | 0.65 °C | 1.14 °C | 0.66 °C |
| C[C@@H](Oc1cc(-n2cnc3ccc(CN4CCN(C)CC4)cc32)sc1C(N)=O)c1ccccc1C(F)(F)F | 0.34 °C | 0.7 °C | 0.72 °C | 0.17 °C | 0.69 °C | 0.44 °C | 1.22 °C | 3.01 °C | -0.04 °C | 0.25 °C | 0.36 °C | -0.15 °C | 0.2 °C | -0.35 °C | -0.09 °C | -0.03 °C | 0.55 °C | 2.11 °C | 0.27 °C | 0.39 °C |
